Data published in ChEMBL document CHEMBL3988442, “University of Dundee, Small-Polar-MMV Screening Library” (2021).
Among all 48,000 compounds or so, about 13,000 (27%) showed an effect of 50% or more. The list shows a part of the results.

tested on: Wolbachia pipientis; assay: Anti-Wolbachia Cell-Based Screen; assay type: functional; design: scale not given: in the data most compounds retested in dose-response had high values; conditions: 5 µM

| SMILES | Percent Effect [%] |
| --- | --- |
| Cc1c(Cl)cccc1S(=O)(=O)NCc1cnc(N(C)C)n1C | -2.35 |
| CCCn1ncc(C(=O)NC(C)c2c(C)nn(CC)c2C)c1C (stereo not drawn) | 101.8 |
| CCS(=O)(=O)N1CCN(CCn2cccn2)c2nc(C)ccc2C1.O=C(O)C(F)(F)F | 99.61 |
| Cc1cnc(N)nc1N1CCN(CCCO)CC1 | -5.518 |
| O=C(NCc1cccs1)[C@H]1CC[C@@H]2[C@@H](CCN2c2ncccn2)O1.O=C(O)C(F)(F)F | 16.99 |
| COCCn1c(=O)n(Cc2ccc(Cl)s2)c2cc(C(=O)O)ccc21 | 5.462 |
| O=c1[nH]c(NCc2cccc(OC(F)F)c2)nc2c1CCNC2 | -5.963 |
| O=c1[nH]c(NC2CCCC2)nc2nccc(-c3ccsc3)c12 | -12.83 |
| Cc1cnn(CC2CCN(CC(O)c3ccccc3F)CC2)c1 (stereo not drawn) | -4.357 |
| CC1CCCN(Cc2ccc(OCc3nccn3C)cc2)C1 (stereo not drawn) | 64.75 |
| O=C(CNc1cc(-c2ccccc2)nc2ccnn12)NC1CC1 | -3.438 |
| Cc1nc2ccccc2c(=O)n1CCC(=O)N1CCNC(=O)C1 | -8.423 |
| Cc1nc(NC(=O)N(C)Cc2ccoc2)nn1C | -1.976 |
| CC(=O)N(Cc1ncc(C)o1)C1CCN(Cc2cc(C)on2)C1 (stereo not drawn) | 118.6 |
| O=C1CN(C(=O)c2cc(Cl)ccc2F)c2ccncc2N1 | -25.93 |
| CC(C)n1ccnc1CN1CCOC(CC2CCCCC2)C1 (stereo not drawn) | 1.186 |
| Cc1csc(N2CCN(CCc3ccccn3)CC2C)n1 (stereo not drawn) | 3.431 |
| F[C@@H]1CN(Cc2cccnc2)C[C@@H]1OCc1nc2ccccc2[nH]1 | 10.94 |
| Cc1ccc(C(=O)N2CC[C@@H]3[C@H]2CCC(=O)N3CC2CC2)o1 | 4.088 |
| CCC1CN(Cc2ccccc2)CCN1Cc1nnc(C2CCC2)o1 (stereo not drawn) | 7.114 |
| CCC(C)(C)NC(=O)c1ccc(NC(=O)NCc2cc(C)on2)cc1 | -5.404 |
| COc1ccccc1C(NC(=O)CN(C)C(C)C)c1noc(C)n1 (stereo not drawn) | -26.87 |
| COCCNC(=O)CCc1c(C)nn(-c2nc(C)c(C)c(=O)[nH]2)c1C | -2.178 |

| SMILES | Percent Effect [%] |
| --- | --- |
| Cc1cc(N2CCCC(c3nccnc3N(C)C)C2)ncn1 (stereo not drawn) | 90.88 |
| CC(C(=O)NC1(C#N)CCCCC1)N1CCc2c(ncn2C2CC2)C1 (stereo not drawn) | 2.173 |
| CNC(=O)NC(=O)C(C)N1CCN(C2CCCC2)CC1 (stereo not drawn) | -18 |
| CSc1ccc(NC(=O)Nc2ccc3c(c2)N(S(C)(=O)=O)CC3)cc1 | -6.619 |
| COCCNC(=O)c1ccoc1CN1c2ccccc2CC1C (stereo not drawn) | -13.79 |
| Cc1csc(N2CCC(CCN3CCCC3=O)CC2)n1 | 99.55 |
| CC/N=c1\nc(NCC)nc2n1C(O)(Nc1ccc(C)cc1C)CS2 (stereo not drawn) | 134.3 |
| CCCN1CCc2nc(SCc3ccccc3F)[nH]c(=O)c2C1 | 16.02 |
| CC(C)N1CCC(c2n[nH]cc2S(C)(=O)=O)CC1 | 115.7 |
| Cc1cc(N2CCN(c3ccc(=O)[nH]n3)CC2)nc(-c2ccncc2)n1 | 110.1 |
| CS(=O)(=O)NC1CCN(CCOCc2ccccc2)CC1 | 0.008163 |
| Oc1nc(N2CCOCC2)nc2c1CCN(Cc1cccc(F)c1)CC2 | 117 |
| CC(C)c1nccn1-c1nccnc1C1CCCN1Cc1cccnc1 (stereo not drawn) | 125.6 |
| CC(C)(C)C(=O)NCCn1ccc(-c2ccncc2)n1 | -1.821 |
| O=C(Cn1cc(C(=O)O)ccc1=O)Nc1ccc(F)cc1Cl | -4.302 |
| CNC(=O)NC(=O)Cn1cc(-c2ccccc2)cn1 | -1.753 |
| Cc1ccc(C(=O)NCC(O)c2cnn(C)c2)c(Br)c1 (stereo not drawn) | 99.45 |
| CC(C)(C)C(=O)Cn1nc(-c2ccccc2F)ccc1=O | -0.9957 |
| Cc1n[nH]c(=O)c2c(NC(=O)CN3CCOC(C)C3)oc(C)c12 (stereo not drawn) | 0.9329 |
| O=C(c1cccnc1)N1CCc2onc(CN3CCCC3)c2C1 | -1.696 |
| CCN(C(=O)Cc1ccc(NCc2nccn2C)cc1)c1ccccc1 | -5.228 |
| COc1ncnc(N)c1CNCc1ccccc1-n1cccn1 | 108.1 |
| CCN(CC)c1ncc2c(c1C(=O)O)CCN(C1CCOC1)C2.O=C(O)C(F)(F)F (stereo not drawn) | 12.85 |

| SMILES | Percent Effect [%] |
| --- | --- |
| Cc1nccn1CCC1CCCCN1Cc1cnc(N(C)C)nc1 (stereo not drawn) | -18.73 |
| CCOCC(O)CN1CCN(C(=O)c2ccc(N(C)C)nc2)CC1 (stereo not drawn) | -21.06 |
| NC(=O)c1csc(N2C[C@@H](CN3CCC(O)CC3)[C@@H](CO)C2)n1 | 99.75 |
| COCCN1CC(O)CN(C(=O)c2cccc(C(F)(F)F)c2)CC1=O (stereo not drawn) | 96.14 |
| Cc1ccc(NCCCNc2nccc(-c3cn(C)nc3C)n2)nc1 | 4.133 |
| O=C(O)C(F)(F)F.O=C(O)C(F)(F)F.c1ccc(OCc2nnc3n2CCN(Cc2ccco2)C3)nc1 | 6.411 |
| CC(C)OCCS(=O)(=O)N1CCN(Cc2cccn2C)CC1 | -8.582 |
| O=C(c1c2c(N3CCCC3)ncnc2n2ccccc12)N1CCOCC1 | -6.579 |
| N#Cc1ccc(N2CCC3(CCC(=O)N3Cc3ccncc3)CC2)nc1.O=C(O)C(F)(F)F.O=C(O)C(F)(F)F | 101 |
| CNC(=O)C(NC(=O)CCc1cccc(OC2CCCC2)c1)C(C)C (stereo not drawn) | -3.816 |
| O=C(CCc1cccs1)N1CCCCC1Cn1cccn1 (stereo not drawn) | 8.16 |
| Cc1c[nH]c(CN2CCCCC2CCN(C)C)c(C)c1=O (stereo not drawn) | -7.535 |
| O=C(NCCOc1ncc(Cl)cc1Cl)c1ccncc1 | -15.07 |
| CCCS(=O)(=O)N1Cc2c(ncn2Cc2ccccc2)C[C@H]1C(=O)OC | -4.606 |
| CS(=O)(=O)N1CCN(c2ccc(Nc3ccccn3)nn2)CC1 | 2.595 |
| Cn1ncc(C2CC(=O)NCc3nc4ccccn4c32)c1C1CC1 (stereo not drawn) | 1.817 |
| CN(C)C(=O)[C@@]12CCO[C@@H]1CCN(Cc1ccc3c(c1)OCO3)C2.O=C(O)C(F)(F)F | 104.9 |
| CN(C)CCN1CC[C@@H]2[C@@H]1CCN2C(=O)c1cccc(Cl)c1 | -16.88 |
| Cn1cnc2cc(C(=O)NS(=O)(=O)c3ccc(F)cc3)ccc21 | -13.37 |
| Cc1nc(O)cc([C@@H]2CN(S(=O)(=O)N(C)C)C[C@H]2c2ccccc2F)n1 | 136.9 |
| Cc1ccc2oc(N3CCN(CC(=O)NC(C)C)CC3)nc2c1 | 0.7244 |
| CC(=O)N1CCCN(CCCSCc2ccccc2)CC1 | -18.43 |
| Cc1nc(C)n(CC2CCCCN2CCCC#N)n1 (stereo not drawn) | 3.604 |

| SMILES | Percent Effect [%] |
| --- | --- |
| CCN1CC(C(=O)N2CCC(Oc3ccccc3C)CC2)CC1=O (stereo not drawn) | -3.691 |
| CCc1ncncc1C(=O)NCCNC(=O)c1ccc(C)c(F)c1 | 24 |
| CCc1ccc(S(=O)(=O)N2CCCn3ncnc32)s1 | 83.72 |
| COc1ccc(OC)c(CN2CCC(c3cc(O)nc(C)n3)C2)c1 (stereo not drawn) | 99.72 |
| COc1ccc(OCCc2sc(C3(O)CCCNCC3)nc2C)cc1.Cl (stereo not drawn) | 2.251 |
| Cc1nc(CNC(=O)c2oc3ccccc3c2CN(C)C)oc1C | 12.17 |
| Cc1ccc(CNC(C)c2ccc(N3CCN(C)CC3)c(F)c2)o1.Cl (stereo not drawn) | -9.969 |
| CC(NC(=O)NCc1cc(Br)cs1)c1ccccn1 (stereo not drawn) | 100.4 |
| CC(C)(C)C(=O)N1C[C@@H](F)[C@@H](OCc2nc3ncccc3[nH]2)C1 | -11.47 |
| CN(C)c1ncccc1CNS(=O)(=O)c1ccc(F)cc1F | 106.1 |
| CN(C)C(=O)N1CCC2(CC1)COCCN(c1ncccn1)C2 | 89.78 |
| CN(C)C(CNC(=O)NCCc1cccc(O)c1)c1ccco1 (stereo not drawn) | 7.876 |
| Cn1ccc(C(=O)NC2CCC23CCN(Cc2cccnc2)CC3)c1.O=C(O)C(F)(F)F.O=C(O)C(F)(F)F (stereo not drawn) | 0.1855 |
| CN1C(=O)C(c2cccnc2)CC12CCN(Cc1nccs1)CC2 (stereo not drawn) | 106.4 |
| Cc1ccc(NC2COC3(CCN(Cc4ccn(C)n4)CC3)C2)nn1.O=C(O)C(F)(F)F (stereo not drawn) | -6.198 |
| CC(=O)N1CCNCC1c1cccc(C(=O)N(C)C)c1 (stereo not drawn) | -10.2 |
| COCCN1CCCC(O)(CN2CCN(Cc3ccncc3)CC2)C1=O (stereo not drawn) | -1.626 |
| Cc1noc(C)c1S(=O)(=O)N1CCc2nc(C3CCNCC3)ncc2C1.Cl | 92.39 |
| CCOc1ccc(N2CCCN=C2NC(=O)c2ccccc2C)cc1 | -3.123 |
| CC(O)CN1CCN(Cc2cccc(C#N)c2)CC1 (stereo not drawn) | -5.978 |
| Cc1ccc(N2CCCC(NCc3cccc4c3OCCO4)C2)nn1 (stereo not drawn) | 17.19 |
| Cl.NCCNS(=O)(=O)Cc1ccc(Br)cc1 | -57.57 |
| CCNC(=O)N1CCC2(CC1)CCn1c(-c3cccc(OC)c3)cnc12 | -4.783 |

| SMILES | Percent Effect [%] |
| --- | --- |
| Cc1cccc(NC2CCN(C(=O)Nc3cccc4[nH]ccc34)CC2)n1 | -4.499 |
| O=C(CN(Cc1cccc(F)c1)CC1CCCO1)N1CCCC1 (stereo not drawn) | 12.97 |
| Cc1ccccc1SCC(=O)N[C@H]1CC[C@H](n2cnnc2)CC1 | -8.466 |
| COCCNC(=O)C[C@@H]1COC[C@H]2CN(C(=O)C3CCOCC3)C[C@@H]12 | 115.8 |
| Fc1ccc2[nH]c(C3CCCN3CCCn3cccn3)nc2c1 (stereo not drawn) | -31.47 |
| CC/N=c1\nc(NCC)nc2n1C(O)(Nc1cccc(Cl)c1Cl)CS2 (stereo not drawn) | 212.9 |
| CC1CN(C)CCN1C(=O)c1ccn(-c2ccccc2Cl)n1 (stereo not drawn) | 97.32 |
| COc1cccc(C(=O)N2CCCC(c3cc(C)[nH]n3)C2)c1OC (stereo not drawn) | 3.009 |
| COCCN(C)CC1CCCN1S(=O)(=O)Cc1ccccc1F (stereo not drawn) | 4.481 |
| CC(=O)N1CCS(=O)(=O)[C@@H]2CCN(CC(C)C)CC[C@@H]21.O=C(O)C(F)(F)F | -6.859 |
| Cc1ccc(F)c(OC2(C(=O)O)CCN(C(=O)N3CCCC3)CC2)c1 | -14.67 |
| CNC(=O)c1cnc(/C=C/c2cc(OC)c3c(c2)OCCO3)s1 | 15.86 |
| NC(=O)CC1CCCCN1C(=O)c1cccc(C(F)(F)F)c1 (stereo not drawn) | 118.1 |
| Cc1cnn(CC2CC2)c1NC(=O)c1cccnc1O | -0.1453 |
| CCS(=O)(=O)NCCNC(=O)c1cc(Cl)c2c(c1)OCCCO2 | 12.52 |
| Cn1ccnc1-c1nc(NC2CCCC2)ncc1-c1cccc(F)c1 | 77.55 |
| Cc1nc2cc(F)cc(C(=O)N3CCN(CC(C)O)CC3)c2nc1C (stereo not drawn) | -10.08 |
| Cc1nc(N2CCCC2)nc2c1CCN(C(=O)C1CCCC1)CC2 | 4.07 |
| O=C(NCCc1c[nH]cn1)C1CCCN(Cc2ccco2)C1 (stereo not drawn) | -20.31 |
| CS(=O)(=O)N1CCO[C@@H]2CN(C(=O)COC3CCCC3)C[C@@H]2C1 | -4.785 |
| CCN(C(c1cccnc1)c1ccc2c(c1)CCO2)S(C)(=O)=O (stereo not drawn) | 5.843 |
